# Measurements as given in PubChem BioAssay.
# “And” between values parts separate entries of the source, which are not always exact repeats. Equal values may be shown once. Inconclusive results are not listed. The source made the active and inactive calls.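 Rule for the calls, unless noted: active = normalized viability below 100% at a tested concentration; inactive = the rest.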
# Key:
# [1] = tested on: Aerobactin synthetase IucA (Klebsiella pneumoniae); experiment: IucA aerobactin synthetase inhibitors, biochemical, Tocris library, absorbance (AID 1345561; call rule not given here;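 note: 100% = enzyme without compound and 0% = no enzyme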); conditions: purified IucA enzyme assay, absorbance (OD) read-out; stronger effect = lower value;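 tested at 8 µM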
# [2] = growth inhibition of DIPG glioma cells, dose response, cell-based, SU-DIPG-XVII, MIPE5.0, CellTiter-Glo, qHTS (AID 1347060; cut-off not given, nearly all actives have AC50 up to about 26 µM;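 for AC50: cells exposed to compound for 48 hours before viability readout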); conditions: SU-DIPG-XVII viability, CellTiter-Glo ATP luminescence
# [3] = growth inhibition of DIPG glioma cells, dose response, cell-based, SU-DIPG-XIII, MIPE4.0, CellTiter-Glo, qHTS (AID 1347061; cut-off not given, nearly all actives have AC50 up to about 37 µM;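 note: cells exposed to compound for 48 hours before readout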); conditions: SU-DIPG-XIII viability, CellTiter-Glo ATP luminescence
# [4] = growth inhibition of DIPG glioma cells, dose response, cell-based, JHH-DIPG-1, MIPE4.0, CellTiter-Glo, qHTS (AID 1347062; cut-off not given, nearly all actives have AC50 up to about 27 µM); conditions: JHH-DIPG-1 viability, CellTiter-Glo ATP luminescence
# [5] = SU-DIPG-VI glioma cell viability, MIPE4.0 library, CellTiter-Glo luminescence, qHTS (AID 1347066; cut-off not given, nearly all actives have AC50 up to about 30 µM;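 note: cells exposed to compound for 48 hours before readout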); conditions: CellTiter-Glo ATP luminescence
# [6] = JHH-DIPG-1 glioma cell viability, MIPE5.0 library, CellTiter-Glo luminescence, qHTS (AID 1347067; cut-off not given, nearly all actives have AC50 up to about 26 µM;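 note: cells exposed to compound for 48 hours before readout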); conditions: JHH-DIPG-1 glioma viability, CellTiter-Glo ATP luminescence
# [7] = SU-DIPG-XXV glioma cell viability, MIPE5.0 library, qHTS (AID 1347068; cut-off not given, nearly all actives have IC50 up to about 30 µM)
# [8] = sensitizers of A549 cells to miR-34 induction, primary screen, imaging, A549 dox-inducible miR-34, nuclei and caspase counts (AID 1347080;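 active = compounds whose cell count with miR-34 switched on is under 0.7 times the count with it off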); conditions: A549 miR-34 inducible, Hoechst nuclei count, 48 h
# [9] = modifiers of HSF1 nuclear foci, imaging, Selleck Cancer Library (AID 1347162; in the data active = plate-normalised HSF1 focus index below about 0.46); conditions: human cells, at 10 µM; SSMD: measured here: HSF1 foci SSMD mean; cell count: measured here: cell number; plate-normalised HSF1 focus index: stronger effect = lower value
# [10] = survival rescue of mitochondrial mutant cells in low glucose, primary screen, MELAS cybrids, Rieske KO mouse fibroblasts, CellTiter-Glo (AID 1508586;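 active = mean z-score across replicates of 1.96 or higher in either the MELAS or the Rieske mutant cell line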;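 note: z relative to plate mean and SD of compound and empty wells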)
# [11] = ovarian cancer cell viability with rucaparib, profiling panel, oncology-focused library, rucaparib conditional (AID 1508598); conditions: patient-derived ovarian cancer cells, CellTiter-Glo viability, 144 h, stronger effect = lower value
# [12] = viability rescue of complex I mutant cybrids, primary screen, cell-based, galactose medium, ATP luminescence (AID 1645843;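 active = z-score of at least 1.8 in each of two replicates, scored against plate mean and spread of sample wells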;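 note: positive z means more ATP and so rescue of galactose-driven cybrid death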); conditions: complex I mutant cybrid cells, 72 h, stronger effect = higher value
# [13] = LFS_MB_P medulloblastoma growth inhibition, cell-based, chromothripsis tumors, cisplatin or BGB combos (AID 1671449; in the data active = inhibition above about 80%;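 note: cells exposed for 96 hours; 0% = vehicle DMSO and 100% = killing by high DMSO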); conditions: LFS_MB_P medulloblastoma cells
# [14] = HDN33 neuroblastoma growth inhibition, cell-based, chromothripsis tumors, cisplatin or BGB combos (AID 1671450; in the data active = inhibition above about 80%;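 note: cells exposed to compound for four days; 0% = vehicle DMSO and 100% = cell killing by high DMSO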); conditions: HDN33 neuroblastoma cells, stronger effect = higher value
# [15] = ICB984 medulloblastoma cell growth inhibition, synergistic combos for chromothripsis tumors, cisplatin or BGB combos (AID 1671451; call rule not given here;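 note: cells exposed for 96 hours before readout; 0% = vehicle DMSO and 100% = killing by high DMSO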); conditions: ICB984 medulloblastoma cells, drug combinations, stronger effect = higher value
# [16] = HTB85 osteosarcoma cell growth inhibition, synergistic combos for chromothripsis tumors, BGB or cisplatin IC20 combos (AID 1671453; in the data active = inhibition above about 80%;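 note: cells exposed for 96 hours before readout; 0% = vehicle DMSO and 100% = high DMSO killing control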); conditions: HTB85 osteosarcoma cells, drug combinations, stronger effect = higher value
# [17] = growth inhibition of DIPG glioma cells, dose response, cell-based, SU-DIPG-XIII, MIPE5.0, CellTiter-Glo, qHTS (AID 1347064; cut-off not given, nearly all actives have AC50 up to about 23 µM;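 for AC50: cells exposed to compound for 48 hours before the viability read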); conditions: SU-DIPG-XIII viability, CellTiter-Glo ATP luminescence
# [18] = liver-stage malaria parasite growth inhibition, primary screen, cell-based, HepG2, luciferase luminescence, HepG2 viability (AID 624349; in the data active = parasite load remaining mostly below about 12%, no sharp cut-off; inactive = mostly above about 10%;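 note: 100% = mean of DMSO negative control wells on the same plate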); conditions: P. berghei liver stage in HepG2, luciferase luminescence, concentration not given here; parasite load remaining: stronger effect = lower value; viability: measured here: HepG2 viability without parasites
# [19] = stronger effect = lower value, cell number ratio, induced over uninduced
# [20] = measured here: relative caspase fold change +Dox/-Dox
# [21] = measured here: total cells with miR-34 induction, stronger effect = lower value
# [22] = measured here: total cells without miR-34 induction
# [23] = MELAS cybrid survival, CellTiter-Glo 48 h, stronger effect = higher value
# [24] = Rieske KO mouse fibroblast survival, CellTiter-Glo 72 h
compound,measurement,setting,value
N#Cc1c(O)c2c(-c3ccc(-c4ccccc4O)cc3)csc2[nH]c1=O,remaining activity,[1],103% (inactive)
same,outcome,[2],inactive
same,outcome,[3],inactive
same,outcome,[4],inactive
same,outcome,[5],inactive
same,outcome,[6],inactive
same,outcome,[7],inactive
same,fold change,[8]; [19],0.919 (inactive) and 1.01 (inactive)
same,fold change,[8]; [20],0.924 and 1.54
same,cell count,[8]; [21],10000 and 9660
same,cell count,[8]; [22],10900 and 9540
same,SSMD,[9],3.35
same,cell count,[9],7410
same,plate-normalised HSF1 focus index,[9],1.12 (inactive)
same,z-score,[10]; [23],-0.277 (inactive)
same,z-score,[10]; [24],1.29
same,viability,"[11]; at 0.000305 µM, OCI-C5x cells, with rucaparib 10 µM, 100% = cells with rucaparib alone",106% (inactive)
same,viability,"[11]; at 0.000305 µM, OCI-C5x cells, without rucaparib",121% (inactive)
same,viability,"[11]; at 0.000305 µM, OCI-P5x cells, with rucaparib 20 µM, 100% = cells with rucaparib alone",114% (inactive)
same,viability,"[11]; at 0.000305 µM, OCI-P5x cells, without rucaparib",119% (inactive)
same,viability,"[11]; at 0.00122 µM, OCI-C5x cells, with rucaparib 10 µM, 100% = cells with rucaparib alone",115% (inactive)
same,viability,"[11]; at 0.00122 µM, OCI-C5x cells, without rucaparib",131% (inactive)
same,viability,"[11]; at 0.00122 µM, OCI-P5x cells, with rucaparib 20 µM, 100% = cells with rucaparib alone",119% (inactive)
same,viability,"[11]; at 0.00122 µM, OCI-P5x cells, without rucaparib",107% (inactive)
same,viability,"[11]; at 0.00488 µM, OCI-C5x cells, with rucaparib 10 µM, 100% = cells with rucaparib alone",111% (inactive)
same,viability,"[11]; at 0.00488 µM, OCI-C5x cells, without rucaparib",126% (inactive)
same,viability,"[11]; at 0.00488 µM, OCI-P5x cells, with rucaparib 20 µM, 100% = cells with rucaparib alone",116% (inactive)
same,viability,"[11]; at 0.00488 µM, OCI-P5x cells, without rucaparib",113% (inactive)
same,viability,"[11]; at 0.0195 µM, OCI-C5x cells, with rucaparib 10 µM, 100% = cells with rucaparib alone",112% (inactive)
same,viability,"[11]; at 0.0195 µM, OCI-C5x cells, without rucaparib",122% (inactive)
same,viability,"[11]; at 0.0195 µM, OCI-P5x cells, with rucaparib 20 µM, 100% = cells with rucaparib alone",116% (inactive)
same,viability,"[11]; at 0.0195 µM, OCI-P5x cells, without rucaparib",114% (inactive)
same,viability,"[11]; at 0.0781 µM, OCI-C5x cells, with rucaparib 10 µM, 100% = cells with rucaparib alone",113% (inactive)
same,viability,"[11]; at 0.0781 µM, OCI-C5x cells, without rucaparib",127% (inactive)
same,viability,"[11]; at 0.0781 µM, OCI-P5x cells, with rucaparib 20 µM, 100% = cells with rucaparib alone",119% (inactive)
same,viability,"[11]; at 0.0781 µM, OCI-P5x cells, without rucaparib",115% (inactive)
same,viability,"[11]; at 0.313 µM, OCI-C5x cells, with rucaparib 10 µM, 100% = cells with rucaparib alone",115% (inactive)
same,viability,"[11]; at 0.313 µM, OCI-C5x cells, without rucaparib",134% (inactive)
same,viability,"[11]; at 0.313 µM, OCI-P5x cells, with rucaparib 20 µM, 100% = cells with rucaparib alone",117% (inactive)
same,viability,"[11]; at 0.313 µM, OCI-P5x cells, without rucaparib",118% (inactive)
same,viability,"[11]; at 1.25 µM, OCI-C5x cells, with rucaparib 10 µM, 100% = cells with rucaparib alone",112% (inactive)
same,viability,"[11]; at 1.25 µM, OCI-C5x cells, without rucaparib",140% (inactive)
same,viability,"[11]; at 1.25 µM, OCI-P5x cells, with rucaparib 20 µM, 100% = cells with rucaparib alone",107% (inactive)
same,viability,"[11]; at 1.25 µM, OCI-P5x cells, without rucaparib",107% (inactive)
same,viability,"[11]; at 5 µM, OCI-C5x cells, with rucaparib 10 µM, 100% = cells with rucaparib alone",118% (inactive)
same,viability,"[11]; at 5 µM, OCI-C5x cells, without rucaparib",135% (inactive)
same,viability,"[11]; at 5 µM, OCI-P5x cells, with rucaparib 20 µM, 100% = cells with rucaparib alone",92.2% (active)
same,viability,"[11]; at 5 µM, OCI-P5x cells, without rucaparib",90.6% (active)
same,z-score,[12],1.98 (inactive)
CCc1c2c(nc3ccc(O)cc13)-c1cc3c(c(=O)n1C2)COC(=O)[C@]3(O)CC,remaining activity,[1],107% (inactive)
same,AC50,[2],0.00833 µM (active)
same,fold change,[8]; [19],0.769 (inactive) and 0.994 (inactive)
same,fold change,[8]; [20],3.45 and 2.11
same,cell count,[8]; [21],1510 and 2070
same,cell count,[8]; [22],1960 and 2080
same,z-score,[10]; [23],0.182 (inactive)
same,z-score,[10]; [24],-0.363
same,z-score,[12],-0.66 (inactive)
same,inhibition,"[13]; at 0.5 µM, stronger effect = higher value",-26% (inactive)
same,inhibition,"[13]; measured here: combination with BGB IC20, at 0.005 µM",-6.89%
same,inhibition,"[13]; measured here: combination with BGB IC40, at 0.005 µM",-27.9%
same,inhibition,"[13]; measured here: combination with BGB IC40, at 0.05 µM",-20.9%
same,inhibition,"[13]; measured here: combination with cisplatin, at 0.5 µM, stronger effect = higher value",-58.2%
same,inhibition,"[13]; measured here: combination with cisplatin, at 5 µM, stronger effect = higher value",87.9%
same,inhibition,"[14]; BGB combo, at 5 µM",98.3%
same,inhibition,[14]; at 0.5 µM,84.1% (active)
same,inhibition,"[14]; cisplatin combo, at 5 µM",98.4%
same,inhibition,"[14]; measured here: with BGB IC20 combination, at 0.5 µM",83%
same,inhibition,"[14]; measured here: with cisplatin IC20 combination, at 0.5 µM",82.2%
same,inhibition,"[14]; single agent, at 5 µM",96.3%
same,inhibition,"[15]; BGB IC20 combo, at 0.005 µM",45.8%
same,inhibition,"[15]; BGB IC40 combo, at 0.005 µM",68.8%
same,inhibition,"[15]; BGB IC40 combo, at 0.05 µM",95.3%
same,inhibition,[15]; at 0.5 µM,-17.9% (inactive)
same,inhibition,"[15]; cisplatin combo, at 0.05 µM",95.2%
same,inhibition,"[15]; cisplatin combo, at 0.5 µM",-11.4%
same,inhibition,"[15]; cisplatin combo, at 5 µM",-28.7%
same,inhibition,"[15]; measured here: 5 uM single agent, at 5 µM",-16.8%
same,inhibition,[16]; at 0.5 µM,98.3% (active)
same,inhibition,"[16]; measured here: with BGB IC20, at 0.5 µM",96.1%
same,inhibition,"[16]; measured here: with BGB IC20, at 5 µM",98.1%
same,inhibition,"[16]; measured here: with cisplatin IC20, at 0.5 µM",99.1%
same,inhibition,"[16]; measured here: with cisplatin IC20, at 5 µM",99.5%
same,inhibition,"[16]; single agent, at 5 µM",99.6%
COc1ccc(CCN(C)CCCOc2ccc(S(=O)(=O)c3c(C(C)C)c4ccccc4n3C)cc2)cc1OC,remaining activity,[1],115% (inactive)
same,AC50,[2],18.6 µM (active)
same,AC50,[17],23.5 µM (active)
same,outcome,[5],inactive
same,AC50,[6],10.5 µM (active)
same,fold change,[8]; [19],1.02 (inactive)
same,fold change,[8]; [20],0.864
same,cell count,[8]; [21],222
same,cell count,[8]; [22],219
same,SSMD,[9],-4.23
same,cell count,[9],5740
same,plate-normalised HSF1 focus index,[9],0.749 (inactive)
same,z-score,[12],-1.04 (inactive)
COc1cccc(-c2cc(=O)c3ccccc3o2)c1N,parasite load remaining,[18],29.3% (inactive)
same,viability,[18],68.4%
same,remaining activity,[1],102% (inactive)
same,outcome,[2],inactive
same,outcome,[3],inactive
same,outcome,[4],inactive
same,outcome,[17],inactive
same,outcome,[7],inactive
same,z-score,[10]; [23],-0.498 (inactive)
same,z-score,[10]; [24],1.33
same,z-score,[12],-0.045 (inactive) and 0.145 (inactive)
